Test results reported in PubChem BioAssay (EPA / NIEHS).
Results filed as inconclusive are left out. Calls of active or inactive are those of the source. Rule for the calls, unless noted: active = hit-call score of the fitted dose curve at least 0.9, where 1 is the maximum; inconclusive = response in the unintended direction; inactive = score below 0.9.

Biological target: Steroid hormone receptor ERR1 (Homo sapiens) (UniProt P11474)
Assay: ATG_ERRa_TRANS: Attagene TRANS-FACTORIAL HepG2 Assay for human Estrogen-Related Receptor alpha (ERRa) (AID 2282971)
Conditions: HepG2 Attagene TRANS reporter, ERRa transactivation
Procedure, shortened: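 HepG2 cells transiently transfected with multiplexed GAL4-UAS reporter units reading chimeric ERRa-Gal4 activity; 24 h compound exposure. Reporter mRNA measured by RT-PCR, 6-FAM labelling, HpaI digest and capillary electrophoresis; gain of signal fitted versus DMSO baseline.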

Steroid hormone receptor ERR1 (Homo sapiens), sequence (P11474 whole entry, looked up): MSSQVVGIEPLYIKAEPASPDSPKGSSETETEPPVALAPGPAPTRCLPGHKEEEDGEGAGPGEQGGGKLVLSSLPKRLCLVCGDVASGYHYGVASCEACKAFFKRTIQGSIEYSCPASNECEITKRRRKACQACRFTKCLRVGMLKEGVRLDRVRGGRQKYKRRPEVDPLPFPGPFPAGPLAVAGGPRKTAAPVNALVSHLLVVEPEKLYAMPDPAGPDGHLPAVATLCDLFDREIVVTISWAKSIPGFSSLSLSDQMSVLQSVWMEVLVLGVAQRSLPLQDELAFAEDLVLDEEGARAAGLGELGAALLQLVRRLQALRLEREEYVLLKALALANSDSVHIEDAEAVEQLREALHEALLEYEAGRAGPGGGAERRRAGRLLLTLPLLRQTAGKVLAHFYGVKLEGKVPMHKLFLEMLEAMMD

Row | Compound | outcome
1 | N#[N+]c1ccc2c(S(=O)(=O)[O-])cccc2c1O | inactive
2 | O=S(=O)(O)c1cc(S(=O)(=O)O)c2ccc3c(S(=O)(=O)O)cc(S(=O)(=O)O)c4ccc1c2c43 | inactive
3 | NC(=O)N=NC(N)=O | inactive
4 | CCCOCCOCCOCCO | inactive
5 | [Cl][Nd]([Cl])[Cl] | inactive
6 | C=CC(C)(C)C | inactive
7 | CCCCC(CC)COC(=O)c1ccccc1O (stereo unspecified) | inactive
8 | CCCC(=O)OCc1ccccc1 | inactive
9 | CCCOC(=O)CCCCC(=O)OCCC | inactive
10 | SCCc1cnccn1 | inactive

Biological target: X-box-binding protein 1 (Homo sapiens) (UniProt P17861)
Assay: ATG_Xbp1_CIS: Attagene CIS-FACTORIAL HepG2 Assay for human X-box Binding Protein 1 (XBP1) (AID 2282972; active = hit-call score of the fitted dose curve at least 0.9, where 1 is the maximum; inactive = score below 0.9)
Conditions: HepG2 XBP1 cis-element reporter, Attagene multiplex; actives raise or lower the signal
Procedure, shortened: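 Read-out: fluorescent reporter mRNA fragments resolved by capillary electrophoresis after RT-PCR. Human HepG2 liver cells carried transfected cis-promoter reporter units and were exposed to chemicals for 24 hours. Gain or loss of signal fitted relative to DMSO baseline.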

X-box-binding protein 1 (Homo sapiens), sequence (P17861 whole entry, looked up): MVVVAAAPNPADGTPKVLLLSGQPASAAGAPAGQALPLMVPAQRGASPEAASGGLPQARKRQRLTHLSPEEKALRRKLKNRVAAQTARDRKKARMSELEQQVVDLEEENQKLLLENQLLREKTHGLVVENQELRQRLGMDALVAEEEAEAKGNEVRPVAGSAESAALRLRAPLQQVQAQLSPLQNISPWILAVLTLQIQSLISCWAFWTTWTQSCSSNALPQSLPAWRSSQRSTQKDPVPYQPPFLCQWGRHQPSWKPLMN

Row | Compound | outcome | AC50
11 | N#[N+]c1ccc2c(S(=O)(=O)[O-])cccc2c1O | inactive | 
12 | COCc1c(C(C)C)nc(C(C)C)c(/C=C/[C@@H](O)C[C@@H](O)CC(=O)O)c1-c1ccc(F)cc1 | inactive | 
13 | Cc1ccc([N+](=O)[O-])cc1S(=O)(=O)O | inactive | 
14 | CCC(CO)CO | inactive | 
15 | O=S(=O)(O)c1cc(S(=O)(=O)O)c2ccc3c(S(=O)(=O)O)cc(S(=O)(=O)O)c4ccc1c2c43 | inactive | 
16 | NC(=O)N=NC(N)=O | inactive | 
17 | CCCCC(CC)COC(=O)c1ccccc1 (stereo unspecified) | inactive | 
18 | Oc1ccc(Cl)cc1Cc1cc(Cl)ccc1O |  | 6.64 µM (active)
19 | Cc1ccc2c(c1)C(=O)c1ccccc1C2=O | inactive | 
20 | CC(C)c1ccc(C=O)cc1 | inactive | 
21 | [Cl][Nd]([Cl])[Cl] | inactive | 
22 | O=Cc1ccc(CO)o1 | inactive | 
23 | CCN(CC#N)c1cccc(C)c1 | inactive | 
24 | CCC(C)C=O (stereo unspecified) | inactive | 
25 | Nc1ccc(N)c(Cl)c1 | inactive | 
26 | CC(=O)OCC(C)OC(C)=O (stereo unspecified) | inactive | 

Row | Compound | outcome | AC50
27 | c1ccc(-c2ccccn2)nc1 | inactive | 
28 | CCCCCCCCCCCCCCCC(=O)OCC | inactive | 
29 | CCO[Si](CCCN=C=O)(OCC)OCC | inactive | 
30 | c1cc(N(CC2CO2)CC2CO2)ccc1OCC1CO1 (stereo unspecified) |  | 12.9 µM (active)
31 | C=CCCCCCCCCC(=O)OCCCC | inactive | 
32 | CCCc1ccc(OC)cc1 | inactive | 
33 | COC(=O)/C=C\C(=O)O | inactive | 
34 | CCC(CC)C(=O)O | inactive | 
35 | O=C(Cl)c1cc(C(=O)Cl)cc(C(=O)Cl)c1 | inactive | 
36 | CCCCC(CC)COC(=O)c1ccccc1O (stereo unspecified) | inactive | 
37 | NC(=O)NNC(N)=O | inactive | 
38 | CCCC(=O)OCc1ccccc1 | inactive | 
39 | CCCOC(=O)CCCCC(=O)OCCC | inactive | 
40 | CC[C@H]1OC(=O)[C@H](C)[C@@H](O[C@H]2C[C@@](C)(OC)[C@@H](O)[C@H](C)O2)[C@H](C)[C@@H](O[C@@H]2O[C@H](C)C[C@H](N(C)C)[C@H]2O)[C@](C)(O)C[C@@H](C)C(=NOCOCCOC)[C@H](C)[C@@H](O)[C@]1(C)O | inactive | 
41 | COC(=O)C1=C(C)NC(C)=C(C(=O)OCC(C)C)C1c1ccccc1[N+](=O)[O-] (stereo unspecified) | inactive | 
42 | O=C(O)Cc1c(Cl)ccc(Cl)c1Cl | inactive | 

Tested on: not listed separately
Assay: ATG_M_19_TRANS: Attagene TRANS-FACTORIAL HepG2 Assay for M19 Transcription Factor (Internal Marker) (AID 2282974)
Conditions: HepG2 Attagene TRANS-FACTORIAL M19 internal marker reporter
Procedure, shortened: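 Background-control readout: after 24 h chemical exposure of transfected HepG2 carrying GAL4-driven reporter units, RNA was reverse-transcribed, amplified, fluorescently labeled and sized by capillary electrophoresis; gain-of-signal fit against DMSO.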

Row | Compound | outcome
43 | N#[N+]c1ccc2c(S(=O)(=O)[O-])cccc2c1O | inactive
44 | COCc1c(C(C)C)nc(C(C)C)c(/C=C/[C@@H](O)C[C@@H](O)CC(=O)O)c1-c1ccc(F)cc1 | inactive
45 | Cc1ccc([N+](=O)[O-])cc1S(=O)(=O)O | inactive
46 | CCC(CO)CO | inactive
47 | O=S(=O)(O)c1cc(S(=O)(=O)O)c2ccc3c(S(=O)(=O)O)cc(S(=O)(=O)O)c4ccc1c2c43 | inactive
48 | CCCCC(CC)COC(=O)c1ccccc1 (stereo unspecified) | inactive
49 | CCCOCCOCCOCCO | inactive
50 | CCC(C)C=O (stereo unspecified) | inactive
51 | CCc1c(C(=O)O)c(=O)cnn1-c1ccc(Cl)cc1 | inactive
52 | CC(=O)OCC(C)OC(C)=O (stereo unspecified) | inactive
53 | C=CC(C)(C)C | inactive
54 | CC(C)(Oc1ccc(C2CC2(Cl)Cl)cc1)C(=O)O (stereo unspecified) | inactive
55 | CCCCCCCCCCCCCCCC(=O)OCC | inactive
56 | CCO[Si](CCCN=C=O)(OCC)OCC | inactive
57 | c1cc(N(CC2CO2)CC2CO2)ccc1OCC1CO1 (stereo unspecified) | inactive
58 | C=CCCCCCCCCC(=O)OCCCC | inactive
59 | CCCc1ccc(OC)cc1 | inactive
60 | CCC(CC)C(=O)O | inactive
61 | NC(=O)NNC(N)=O | inactive
62 | CCCC(=O)OCc1ccccc1 | inactive
63 | CCCOC(=O)CCCCC(=O)OCCC | inactive
64 | CC[C@H]1OC(=O)[C@H](C)[C@@H](O[C@H]2C[C@@](C)(OC)[C@@H](O)[C@H](C)O2)[C@H](C)[C@@H](O[C@@H]2O[C@H](C)C[C@H](N(C)C)[C@H]2O)[C@](C)(O)C[C@@H](C)C(=NOCOCCOC)[C@H](C)[C@@H](O)[C@]1(C)O | inactive
65 | O=C(O)Cc1c(Cl)ccc(Cl)c1Cl | inactive

Tested on: not listed separately
Assay: ATG_GAL4_TRANS: Attagene TRANS-FACTORIAL HepG2 Assay for GAL4 (Internal Marker) (AID 2282976)
Conditions: HepG2 Attagene TRANS GAL4 internal marker reporter
Procedure, shortened: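 HepG2 cells transiently transfected with multiplexed GAL4-UAS reporter constructs were dosed for 24 h. Reporter mRNA was measured by RT-PCR, 6-FAM primer extension, HpaI digestion and capillary electrophoresis, and gain of signal was fitted relative to DMSO.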

Row | Compound | outcome
66 | N#[N+]c1ccc2c(S(=O)(=O)[O-])cccc2c1O | inactive
67 | COCc1c(C(C)C)nc(C(C)C)c(/C=C/[C@@H](O)C[C@@H](O)CC(=O)O)c1-c1ccc(F)cc1 | inactive
68 | CCC(CO)CO | inactive
69 | NC(=O)N=NC(N)=O | inactive
70 | Cc1ccc2c(c1)C(=O)c1ccccc1C2=O | inactive
71 | O=Cc1ccc(CO)o1 | inactive
72 | CCc1c(C(=O)O)c(=O)cnn1-c1ccc(Cl)cc1 | inactive
73 | NC(=O)OCC(COC(N)=O)c1ccccc1 | inactive
74 | C=CC(C)(C)C | inactive
75 | CC(C)(Oc1ccc(C2CC2(Cl)Cl)cc1)C(=O)O (stereo unspecified) | inactive
76 | CCCCCCCCCCCCCCCC(=O)OCC | inactive
77 | CCO[Si](CCCN=C=O)(OCC)OCC | inactive
78 | C=C(C)CCO | inactive
79 | CCCc1ccc(OC)cc1 | inactive
80 | CCC(CC)C(=O)O | inactive
81 | C=C(C)[C@H]1CC=C(C)CC1 | inactive
82 | CCCC(=O)OCc1ccccc1 | inactive
83 | CCCOC(=O)CCCCC(=O)OCCC | inactive
84 | SCCc1cnccn1 | inactive
85 | CC[C@H]1OC(=O)[C@H](C)[C@@H](O[C@H]2C[C@@](C)(OC)[C@@H](O)[C@H](C)O2)[C@H](C)[C@@H](O[C@@H]2O[C@H](C)C[C@H](N(C)C)[C@H]2O)[C@](C)(O)C[C@@H](C)C(=NOCOCCOC)[C@H](C)[C@@H](O)[C@]1(C)O | inactive
86 | COC(=O)C1=C(C)NC(C)=C(C(=O)OCC(C)C)C1c1ccccc1[N+](=O)[O-] (stereo unspecified) | inactive
